According to the antibiotic and cytotoxicity screens of Wong et al. (2023):
About 3,300 (8.5%) of roughly 39,000 compounds were called active. The sample holds actives, similar compounds and a random draw of the others, so the mix is not that of the screen.

Tested on: HepG2
Experiment: cytotoxicity call (relative viability < 0.9)
Details: 10 µM

| Compound | cytotoxicity call |
| --- | --- |
| O=C1C(O)=C(C2CCC(c3ccc(Cl)cc3)CC2)C(=O)c2ccccc21 (configuration not stated) | active |
| C[C@@H]1CN([C@@H](C)CO)C(=O)c2c(c3ccccc3n2C)-c2ccccc2CO[C@H]1CN(C)Cc1ccccc1C(F)(F)F | inactive |
| CCC[C@@H](N[C@H]1CCS(=O)(=O)C1)C(=O)O | inactive |
| C[C@H](CO)N1C[C@H](C)[C@@H](CN(C)C(=O)Nc2ccc(C(F)(F)F)cc2)Oc2c(NC(=O)NC3CCCCC3)cccc2C1=O | inactive |
| CN1[C@@H]2c3ccc(-c4ccccc4)c(=O)n3C[C@H]1[C@H](CO)[C@H]2C(=O)NCCCN1CCOCC1 | inactive |
| C[C@H](CO)N1C[C@H](C)[C@H](CN(C)Cc2ccncc2)Oc2c(NS(=O)(=O)c3ccc(F)cc3)cccc2C1=O | inactive |
| C[C@@H]1CN([C@H](C)CO)C(=O)c2cc(NC(=O)Nc3ccccc3)ccc2O[C@@H](C)CCCCO[C@@H]1CN(C)Cc1ccccc1 | active |
| CCOC(=O)c1c(CNCCN(CC)CC)n(-c2ccccc2)c2cc(Br)c(OC)cc12 | active |
| C[C@@H]1CCCCO[C@H](CN(C)Cc2ccc(C(=O)O)cc2)[C@H](C)CN([C@@H](C)CO)C(=O)c2cc(NC(=O)Nc3cccc4ccccc34)ccc2O1 | inactive |
| C[C@@H]1CN([C@H](C)CO)S(=O)(=O)c2ccc(C#Cc3cccnc3)cc2O[C@H]1CN(C)CC1CCCC1 | inactive |
| CCSc1cccc2cccnc12 | inactive |
| COc1ccc2c3c(n(c2c1)C)[C@@H](CO)N(Cc1cc(cc(c1)OC)OC)C[C@]13CN(C1)S(=O)(=O)c1cn(cn1)C | inactive |
| Cc1cc(C(=O)O)c(=O)[nH]c1C | inactive |
| COc1oc(C(=O)NC2CCCCC2)c(-c2ccc(Cl)cc2)c1S(=O)(=O)c1ccc(Br)cc1 | inactive |
| CC(C)c1c(O)ccc2c1CCC1C(C)(C)C(=O)CCC21C (configuration not stated) | inactive |
| Cc1ccc(CN)cc1Cl | inactive |
| Cn1ccnc1C(=O)NCc1cnc2n1CCNCC2 | inactive |
| C[C@@H]1CN([C@@H](C)CO)C(=O)c2cc(NC(=O)Cc3ccccc3)ccc2O[C@H]1CN(C)S(=O)(=O)c1ccccc1 | inactive |
| COCC(=O)Nc1ccc2c(c1)C(=O)N(C)[C@@H]1CC[C@H](CC(=O)N3CCc4ccccc4C3)O[C@@H]1CO2 | inactive |
| Cc1ccc(S(=O)(=O)Nc2ccc3c(c2)C(=O)N([C@@H](C)CO)C[C@@H](C)[C@@H](CN(C)CC2CCCCC2)OCCCC[C@H](C)O3)cc1 | inactive |
| CN1C(=O)c2cc(NC(=O)Cc3cccs3)ccc2OC[C@H]2O[C@H](CC(=O)NCc3ccc(-c4ccccc4)cc3)CC[C@@H]21 | inactive |

| Compound | cytotoxicity call |
| --- | --- |
| Cc1noc(C)c1NC(=O)Nc1ccc2c(c1)C(=O)N([C@H](C)CO)C[C@H](C)[C@@H](CN(C)Cc1ccc(Cl)c(Cl)c1)OCCCC[C@H](C)O2 | inactive |
| C[C@@H]1CN([C@H](C)CO)S(=O)(=O)c2ccc(-c3cccc(F)c3)cc2O[C@H]1CN(C)S(C)(=O)=O | inactive |
| O=C(C[C@H]1CC[C@@H]2[C@H](COC[C@H](O)CN2S(=O)(=O)c2ccccc2)O1)N1CCOCC1 | inactive |
| CN1CCCC1CCOC(C)(c1ccccc1)c1ccc(Cl)cc1.O=C(O)C=CC(=O)O (configuration not stated) | active |
| C[C@@H]1CCCCO[C@H](CN(C)Cc2ccccc2)[C@@H](C)CN([C@H](C)CO)C(=O)c2cc(NC(=O)NC3CCCCC3)ccc2O1 | inactive |
| Cc1noc(C)c1NC(=O)Nc1ccc2c(c1)C(=O)N([C@H](C)CO)C[C@@H](C)[C@@H](CN(C)C(=O)C1CCCCC1)OCCCC[C@H](C)O2 | inactive |
| C[C@H](CO)N1C[C@H](C)[C@@H](CN(C)Cc2ccc(Cl)c(Cl)c2)Oc2ccc(NC(=O)Nc3ccc4c(c3)OCO4)cc2CC1=O | inactive |
| C[C@@H]1CN([C@H](C)CO)C(=O)c2cc(NC(=O)Cc3ccccc3)ccc2O[C@H]1CN(C)S(=O)(=O)c1cccs1 | inactive |
| Cc1ccc(S(=O)(=O)Nc2ccc3c(c2)C(=O)N([C@H](C)CO)C[C@H](C)[C@@H](CN(C)C(=O)Nc2ccccc2)OCCCC[C@H](C)O3)cc1 | inactive |
| CC(C)[Si]1(C(C)C)O[C@@H](c2ccccc2)c2cc(C3CC3)nc(-c3ccc(Oc4ccccc4)cc3)c21 | inactive |
| C[C@@H]1CCCCO[C@@H](CN(C)C(=O)Nc2ccc(C(F)(F)F)cc2)[C@@H](C)CN([C@H](C)CO)C(=O)c2cc(NS(=O)(=O)c3cn(C)cn3)ccc2O1 | inactive |
| Cc1ccc(S(=O)(=O)Nc2ccc3c(c2)C(=O)N([C@@H](C)CO)C[C@@H](C)[C@@H](CN(C)S(C)(=O)=O)O3)cc1 | inactive |
| COc1ccc(NC(=O)N2C[C@H](O)COC[C@@H]3O[C@H](CC(=O)NC4Cc5ccccc5C4)CC[C@H]32)cc1 | inactive |
| C[C@H](O)C#Cc1ccc2c(c1)O[C@H](CN(C)C(=O)c1ccncc1)[C@@H](C)CN([C@H](C)CO)S2(=O)=O | inactive |
| COc1ccc(N2CCN(c3nc(NCCO)nc(N4CCOCC4)n3)CC2)cc1 | inactive |
| C[C@H](O)C#Cc1ccc2c(c1)O[C@H](CN(C)C)[C@H](C)CN([C@H](C)CO)S2(=O)=O | inactive |
| O=C(C[C@H]1CC[C@@H](NC(=O)CN2CCOCC2)[C@@H](CO)O1)NC1CCC1 | inactive |
| COc1ccc(S(=O)(=O)N(C)C[C@@H]2Oc3cc(Br)ccc3S(=O)(=O)N([C@H](C)CO)C[C@@H]2C)cc1 | inactive |
| C[C@@H]1CN([C@@H](C)CO)C(=O)Cc2cc(N(C)C)ccc2O[C@H]1CN(C)S(=O)(=O)c1ccc(Cl)cc1 | inactive |
| CN(C)CC#Cc1ccc([C@@H]2[C@H]3CN(C(=O)CN(C)C)CCCCN3[C@H]2CO)cc1 | inactive |
| C[C@H]1CCCCO[C@H](CN(C)C)[C@@H](C)CN([C@@H](C)CO)C(=O)c2cc(NC(=O)Nc3cccc4ccccc34)ccc2O1 | inactive |

| Compound | cytotoxicity call |
| --- | --- |
| C[C@H]1CN([C@@H](C)CO)C(=O)c2cccc(NC(=O)Nc3ccc4c(c3)OCO4)c2O[C@@H]1CN(C)Cc1ccc(Cl)c(Cl)c1 | inactive |
| COc1ccc(S(=O)(=O)Nc2ccc3c(c2)C(=O)N([C@@H](C)CO)C[C@@H](C)[C@H](CN(C)C(=O)Nc2ccc(C(F)(F)F)cc2)OCCCC[C@H](C)O3)cc1 | inactive |
| C=CCCC(=O)N(C)[C@H](C)[C@@H](OC(=O)[C@@H]1[C@@H]2C=C[C@]3(O2)[C@H](CN(CC=C)Cc2ccccc2)N(C(C)(C)C)C(=O)[C@@H]13)c1ccccc1 | inactive |
| COc1ccc(CN(C)C[C@H]2OCCCC[C@@H](C)Oc3ccc(NC(=O)C4CCCCC4)cc3C(=O)N([C@H](C)CO)C[C@H]2C)cc1 | inactive |
| O=C(CN1CCOCC1)N[C@@H]1CC[C@H](CCNC(=O)Nc2cc(F)ccc2F)O[C@@H]1CO | inactive |
| COCCNC(=O)C[C@@H]1C[C@@H]2c3cc(NC(=O)COC)ccc3O[C@@H]2[C@@H](CO)O1 | inactive |
| C[C@@H]1CN([C@H](C)CO)C(=O)c2cc(NC(=O)Nc3ccc4c(c3)OCO4)ccc2O[C@@H](C)CCCCO[C@@H]1CN(C)Cc1ccc2c(c1)OCO2 | active |
| CC(C)NC(=O)N(C)C[C@@H]1Oc2c(NC(=O)NC3CCCCC3)cccc2C(=O)N([C@H](C)CO)C[C@H]1C | inactive |
| CCOC(=O)/C(C#N)=C1/C=CN(C)C=N1 | active |
| C[C@@H]1CCCCO[C@@H](CN(C)CC2CCCCC2)[C@@H](C)CN([C@H](C)CO)C(=O)c2cc(NC(=O)CCCN(C)C)ccc2O1 | inactive |
| C[C@@H]1CCCCO[C@@H](CN(C)C(=O)Cc2ccccc2)[C@H](C)CN([C@H](C)CO)C(=O)c2cc(NC(=O)Nc3ccc(F)cc3)ccc2O1 | active |
| COc1ccc(CN(C)C[C@@H]2OCCCC[C@H](C)Oc3ccc(NC(=O)Nc4ccc5c(c4)OCO5)cc3C(=O)N([C@@H](C)CO)C[C@H]2C)cc1 | inactive |
| COc1ccc(NC(=O)Nc2ccc3c(c2)C(=O)N([C@@H](C)CO)C[C@@H](C)[C@H](CN(C)CC2CCCCC2)O3)cc1 | inactive |
| Cc1ccc(S(=O)(=O)Nc2ccc3c(c2)CC(=O)N([C@H](C)CO)C[C@H](C)[C@H](CN(C)S(=O)(=O)c2ccccc2)O3)cc1 | inactive |
| CC(C)NC(=O)N(C)C[C@@H]1OCc2cnnn2CCCC(=O)N([C@H](C)CO)C[C@@H]1C | inactive |
| COc1ccccc1C(=O)Nc1ccc2c(c1)C(=O)N(C)[C@@H]1CC[C@@H](CC(=O)NCc3ccc(Cl)c(Cl)c3)O[C@@H]1CO2 | active |
| C[C@@H]1CCCCO[C@H](CN(C)C(=O)c2ccncc2)[C@@H](C)CN([C@H](C)CO)C(=O)c2cc(NC(=O)C3CCCCC3)ccc2O1 | inactive |
| C[C@@H]1CN([C@@H](C)CO)C(=O)c2cc(NC(=O)Nc3ccc(C(F)(F)F)cc3)ccc2O[C@@H]1CN(C)Cc1ccc(Oc2ccccc2)cc1 | active |
| C[C@H](CO)N1C[C@H](C)[C@@H](CN(C)S(C)(=O)=O)OCCCC[C@H](C)Oc2ccc(NC(=O)Nc3ccc(C(F)(F)F)cc3)cc2C1=O | inactive |
| C[C@H]1CN([C@@H](C)CO)C(=O)c2cc(NC(=O)c3ccncc3)ccc2O[C@@H]1CN(C)Cc1ccc(Oc2ccccc2)cc1 | inactive |
